Reference: article PMC4336329 (PLoS ONE, 2015)
In all, about 310,000 compounds went through this assay and about 14,000 (4.5%) showed an effect of 50% or more. Effects have a minus sign here. This is one part of a sample in which strong results are shown more often than they occur.

Molecular target: human ether-à-go-go-related gene (hERG) potassium channel (human, UniProt Q12809)
Experiment: primary screen, population patch clamp on CHO cells stably expressing hERG; higher = less effect of the substance
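Also: peak tail current of the secondary pulse compared with the same well before compound.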

human ether-à-go-go-related gene (hERG) potassium channel, sequence (Q12809 whole entry, looked up): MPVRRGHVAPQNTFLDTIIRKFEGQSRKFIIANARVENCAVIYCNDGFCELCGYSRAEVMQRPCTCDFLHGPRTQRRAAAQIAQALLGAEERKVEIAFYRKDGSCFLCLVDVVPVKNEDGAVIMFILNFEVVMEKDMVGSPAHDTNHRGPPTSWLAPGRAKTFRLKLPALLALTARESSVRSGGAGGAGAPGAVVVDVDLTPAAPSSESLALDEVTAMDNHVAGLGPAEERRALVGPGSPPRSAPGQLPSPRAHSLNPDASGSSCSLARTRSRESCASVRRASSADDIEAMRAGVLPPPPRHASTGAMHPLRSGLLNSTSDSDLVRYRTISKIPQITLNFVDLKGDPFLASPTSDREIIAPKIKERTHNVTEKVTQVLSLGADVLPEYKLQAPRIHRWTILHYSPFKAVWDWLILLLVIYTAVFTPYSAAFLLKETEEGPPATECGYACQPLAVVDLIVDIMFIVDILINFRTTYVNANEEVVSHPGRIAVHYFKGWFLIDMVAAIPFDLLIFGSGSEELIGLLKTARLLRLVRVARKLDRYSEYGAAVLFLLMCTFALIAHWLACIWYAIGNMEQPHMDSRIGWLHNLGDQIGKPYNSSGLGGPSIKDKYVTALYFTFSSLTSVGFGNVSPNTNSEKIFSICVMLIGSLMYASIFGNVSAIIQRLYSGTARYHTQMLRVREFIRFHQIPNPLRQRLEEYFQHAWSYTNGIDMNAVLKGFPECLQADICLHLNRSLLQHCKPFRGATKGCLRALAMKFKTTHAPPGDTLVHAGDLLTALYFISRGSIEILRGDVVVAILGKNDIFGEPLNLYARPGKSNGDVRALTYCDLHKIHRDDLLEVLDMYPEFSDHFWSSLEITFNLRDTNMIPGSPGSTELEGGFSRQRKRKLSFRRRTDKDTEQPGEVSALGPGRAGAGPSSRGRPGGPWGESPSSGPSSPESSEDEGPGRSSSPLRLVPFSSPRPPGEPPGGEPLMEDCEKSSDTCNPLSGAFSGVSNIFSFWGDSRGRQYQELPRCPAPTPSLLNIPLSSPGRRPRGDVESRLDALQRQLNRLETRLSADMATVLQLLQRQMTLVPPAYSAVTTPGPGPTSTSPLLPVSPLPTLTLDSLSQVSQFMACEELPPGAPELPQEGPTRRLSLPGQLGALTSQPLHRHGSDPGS

Row | SMILES | hERG current change (%, negative = inhibition) at 10uM
1 | COc1ccc(CCNC(=O)c2ccc3c(=O)n(Cc4ccco4)c(=S)[nH]c3c2)cc1OC | 17.2%
2 | COC(=O)c1cc(-c2ccc(Br)cc2)on1 | 8.48%
3 | CCCN1C(=O)/C(=C/c2nc3ccccc3c(=O)[nH]2)c2ccccc21 | 1.75%
4 | Cc1nc2cc(C(=O)OCC(=O)Nc3cccc(Cl)c3)ccc2n1-c1ccccc1 | -13.6%
5 | COc1ccc(/C=N/NC(=O)c2ccoc2C)cc1OC | -9.75%
6 | COc1ccccc1NC(=O)c1sc2nc(N3CCOCC3)c3c(c2c1N)CCCC3 | 15.2%
7 | CCOc1ccc(C(=O)O/N=C(\N)c2ccc([N+](=O)[O-])cc2)cc1OCC | -6.93%
8 | O=C(CN1C(=O)NC2(CCCC2)C1=O)OCCOc1cccc(Cl)c1 | -7.43%
9 | O=C(CN1C(=O)COc2ccccc21)c1cccc(Cl)c1 | -14.4%
10 | Cc1ccc(-c2ccc(S(=O)(=O)N3CC(C)OC(C)C3)cc2)cc1 (stereo not shown) | 18.7%
11 | O=C(CSc1nnc(-c2ccco2)o1)NC1CC2CCC1C2 (stereo not shown) | -2.05%
12 | COc1cccc(CN2CCN(Cc3cccc4c3OCO4)CC2CCO)c1 (stereo not shown) | -23.2%
13 | CCOc1ccc(C(=O)Nc2ncn[nH]2)cc1 | 19.1%
14 | O=C(COC(=O)CCNS(=O)(=O)c1ccccc1)Nc1ccc(OC(F)F)cc1 | -60.3%
15 | COc1cc(C2/C(=C(/O)c3ccccc3)C(=O)C(=O)N2c2ccccn2)ccc1O (stereo not shown) | 25.1%
16 | COc1ccc(S(=O)(=O)N2CCCC(C(=O)N3CCN(c4ccccc4)CC3)C2)cc1Cl (stereo not shown) | -62%
17 | COc1ccc2nc(C)cc(Nc3ccc(N4CCN(C)CC4)cc3)c2c1 | -1.75%
18 | COc1ccc(N(CC(=O)NCCSc2ccccn2)S(=O)(=O)c2ccc(C)cc2)cc1OC | -17.7%
19 | Cc1c(CN(C)C(=O)c2nn(C)cc2[N+](=O)[O-])cnn1C | 8.63%
20 | CN1/C(=C\C(=O)CSc2nnc(NCc3ccccc3)s2)C(C)(C)c2ccccc21 | -13.1%
21 | COc1ccccc1N(C)S(=O)(=O)c1ccc(Cl)c(C(=O)Nc2ccncc2)c1 | -73.4%
22 | O=C(CSc1ncn[nH]1)N1CCN(c2nnc(-c3ccccc3)c3ccccc23)CC1 | -0.967%

Row | SMILES | hERG current change (%, negative = inhibition) at 10uM
23 | COc1ccccc1CN1C[C@@H]2C[C@@H](c3ccccc3OC)N3CCC[C@@]23C1=O | -14%
24 | O=C(COc1ccc2cc(Br)ccc2c1)N1CCCC1 | -50.1%
25 | CC(C(=O)OCC(=O)c1ccc(F)cc1)N1C(=O)C2C3C=CC(C3)C2C1=O (stereo not shown) | -15.4%
26 | Cc1cccc(N(C(=O)c2csnn2)C(C(=O)NCc2ccccc2)c2cccs2)c1 (stereo not shown) | -9.49%
27 | CCOC(=O)C1(CCOc2ccccc2)CCN(Cc2cccc(O)c2)CC1 | -63.1%
28 | CCCCOC(=O)c1ccc(NC(=O)C(=O)NCCN(C)C)cc1 | -28.9%
29 | O=C(CCc1ccccc1)N1CCN(c2ccc(Cl)cc2)CC1 | -35.1%
30 | C=CCOc1ccc(/C=N/NC(=O)CN2CCOCC2)cc1OCC | 12.4%
31 | CCN1CCN(C(c2cccnc2)c2cc(Cl)c3cccnc3c2O)CC1 (stereo not shown) | -72.4%
32 | CCN1C(=O)N[C@@H](c2ccccc2)[C@H](C(=O)OC)[C@H]1C | -6.4%
33 | COc1cccc(CN2CCN(C(=O)CC(C)C)CC2)c1 | -13.1%
34 | COc1ccc(-n2cc(CN(C)Cc3n[nH]c(=O)[nH]3)c(-c3cccc(F)c3)n2)cc1 | -15.4%
35 | COc1ccc(C(=O)CN2CCN(c3cc(C)nc4ccccc34)CC2)cc1 | -68.8%
36 | O=C(N=Nc1c(O)[nH]c2ccccc12)c1ccc(CN2CCOCC2)cc1 | 22.9%
37 | Cn1c(N2CCN(C(=O)NC34CC5CC(CC(C5)C3)C4)CC2)nc2ccccc21 | 23.2%
38 | CCn1c(=O)c2sccc2n2c(CCCC(=O)NCCc3ccc(S(N)(=O)=O)cc3)nnc12 | -4.96%
39 | CC(C)[C@@H]1NC(=O)c2cc([N+](=O)[O-])cc(I)c2OCC[C@@H](C(N)=O)NC(=O)[C@H](CCC(=O)O)NC1=O | 2.02%
40 | COc1ccc(S(=O)(=O)N2CCOCC2)c(Cl)c1Cl | -18.3%
41 | O=c1[nH]c(CN2CCCC2)nc2sc3c(c12)CCC3 | 20.5%
42 | O=C(Nc1ccc(Cl)c(Cl)c1)N(CCCN1CCOCC1)Cc1cccnc1 | -55.5%
43 | Cl.O=C(CN1CCN(c2cccc(C(F)(F)F)c2)CC1)Nc1cccc(C(F)(F)F)c1 | -1.14%
44 | O=C(NCC1CCCO1)c1cc2cc(F)ccc2[nH]1 (stereo not shown) | 9.11%

Row | SMILES | hERG current change (%, negative = inhibition) at 10uM
45 | CN1CCN(CCCNC(=O)C2CCN(c3nnc(-n4cccc4)s3)CC2)CC1 | 20.2%
46 | S=C(NCc1ccccc1)Nc1ccc(Cl)cc1 | -25.1%
47 | Cc1cccc(NC(=O)c2sc(NC(=O)c3ccco3)c(C#N)c2C)c1C | 5.79%
48 | C/C(=C\c1ccccc1)C(=O)N1CCN(Cc2ccc3c(c2)OCO3)CC1 | -51.6%
49 | CCCC(=O)N1CCC(Cc2ccccc2)CC1 | 9.83%
50 | O=C(CCCOc1ccccc1)Nc1nncs1 | -5.59%
51 | CC1=NN(C(=O)c2ccc(Cn3cc([N+](=O)[O-])cn3)cc2)C(O)(C(F)(F)F)C1 (stereo not shown) | -21.1%
52 | COc1ccccc1C(=O)N/C(=C/c1ccc(Br)cc1)C(=O)NCC(=O)O | -8.44%
53 | COc1cc(C(=O)N/N=C/c2coc3ccc(Cl)cc3c2=O)ccc1O | 14.2%
54 | CC(=O)N1CCN(c2nnc(-c3ccc(C)cc3)c3ccccc23)CC1 | -38.6%
55 | O=C(N/C(=C/c1cccc([N+](=O)[O-])c1)C(=O)N1CCOCC1)c1ccccc1Br | -7.05%
56 | COc1ccc(-n2cc(-c3ccccc3)c3c(N4CCN(CCO)CC4)ncnc32)cc1 | -42%
57 | CSc1ccc(CN(C)CC(=O)Nc2ccccc2Br)cc1 | 17.3%
58 | Cc1ccccc1OCc1nnc(SCCN2CCCC2)n1-c1ccccc1.Cl | -65.3%
59 | COc1ccc(CCC(C)Nc2ccc(F)cc2)cc1 (stereo not shown) | -3.78%
60 | Cc1cc(Cl)ccc1C(=O)C1CCCN(C(=O)c2ccc3ncccc3c2)C1 (stereo not shown) | -29.5%
61 | CCCOc1cccc(C(=O)N2CCN(C(=O)C3CCCO3)CC2)c1 (stereo not shown) | 7.15%
62 | COc1ccc(CCN(Cc2nc(-c3ccccc3)no2)Cc2nc(-c3ccccc3)no2)cc1OC | -3.37%
63 | COc1cc(CNC(C)c2ccccc2)c(Br)cc1OCC(N)=O (stereo not shown) | -17.2%
64 | CCC1CCCCN1CCCNC(=O)C(C)n1nc(C)c2sc3ccccc3c2c1=O (stereo not shown) | -69.8%
